Experiment in all cases: DAPPL (digital affinity profiling via proximity ligation, sequencing); 10 mM Tris-HCl pH 7.5, 50 mM NaCl, 1 mM DTT, 4% glycerol, room temperature, 30 min; GST-TFs on glutathione beads, 16-mer random dsDNA library, 0.1% formaldehyde crosslink after washing; high values mean tight binding
One assay has as its target T1, FEV (Homo sapiens, UniProt Q99581 1-238).
T1 sequence: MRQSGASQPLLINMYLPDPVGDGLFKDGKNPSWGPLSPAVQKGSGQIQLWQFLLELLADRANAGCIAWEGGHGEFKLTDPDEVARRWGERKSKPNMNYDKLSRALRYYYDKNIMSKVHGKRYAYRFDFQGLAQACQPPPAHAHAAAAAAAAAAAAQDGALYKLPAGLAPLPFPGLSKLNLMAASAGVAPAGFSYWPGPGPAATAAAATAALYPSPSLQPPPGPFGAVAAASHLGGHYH
The note with it: protein: recombinant; tags: N-terminal GST; dsDNA, one strand shown. An outline of the steps:
(§1)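 After expression in yeast as GST fusions, human transcription factors were bound to glutathione beads, DNA-barcoded and mixed with a tag-only sample. The pools were incubated with 200 nmole of a 16-mer random double-stranded DNA library in Tris/NaCl/DTT/glycerol buffer (30 min, room temperature), washed and crosslinked with 0.1% formaldehyde. Proximity ligation with BsaI/T4 ligase ran for 1 h at 37 °C, before PCR amplification and sequencing on an Illumina NextSeq500. Binding signal is a hexamer's read frequency for a factor divided by its frequency for the tag-only sample.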

The target of another assay is ETV5 (Homo sapiens, UniProt P41161 1-510). The note with it: protein: recombinant; tags: N-terminal GST; dsDNA, one strand shown. An outline of the steps: as §1
Another assay deals with HSF1 (Homo sapiens, UniProt Q00613 1-529). The settings on record: protein: recombinant; tags: N-terminal GST; chain copies: 3; dsDNA, one strand shown. The procedure, abridged: as §1
In the next assay the target is T2, SPIC (Homo sapiens, UniProt Q8N5J4 1-248).
T2 sequence: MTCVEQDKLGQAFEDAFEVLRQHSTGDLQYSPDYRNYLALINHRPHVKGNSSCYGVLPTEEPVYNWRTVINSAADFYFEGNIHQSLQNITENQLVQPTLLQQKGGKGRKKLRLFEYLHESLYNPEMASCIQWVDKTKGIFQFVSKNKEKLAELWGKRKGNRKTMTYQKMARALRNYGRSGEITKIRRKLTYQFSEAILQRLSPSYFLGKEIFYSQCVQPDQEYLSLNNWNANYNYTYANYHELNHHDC
The note with it: protein: recombinant; tags: N-terminal GST; dsDNA, one strand shown. An outline of the steps: as §1

The next assay has as its target ELF4 (Homo sapiens, UniProt Q99607 1-663). The note with it: protein: recombinant; tags: N-terminal GST; dsDNA, one strand shown. An outline of the steps: as §1
Another assay addresses T3, ELK4 (Homo sapiens, UniProt P28324-2 1-405).
T3 sequence: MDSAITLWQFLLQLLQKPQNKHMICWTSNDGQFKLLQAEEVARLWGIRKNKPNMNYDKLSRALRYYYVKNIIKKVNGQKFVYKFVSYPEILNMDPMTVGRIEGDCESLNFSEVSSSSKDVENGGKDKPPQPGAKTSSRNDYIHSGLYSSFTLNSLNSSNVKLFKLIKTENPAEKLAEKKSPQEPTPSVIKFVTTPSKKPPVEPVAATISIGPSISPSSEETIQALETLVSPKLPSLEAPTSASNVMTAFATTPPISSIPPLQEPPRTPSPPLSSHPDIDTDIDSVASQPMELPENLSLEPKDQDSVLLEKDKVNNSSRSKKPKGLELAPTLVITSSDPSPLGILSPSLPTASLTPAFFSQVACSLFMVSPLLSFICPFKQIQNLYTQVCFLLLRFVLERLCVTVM
The note with it: protein: recombinant; tags: N-terminal GST; dsDNA, one strand shown. An outline of the steps:
as §1

The target in the next assay is T4, ETV2 (Homo sapiens, UniProt O00321 1-342).
T4 sequence: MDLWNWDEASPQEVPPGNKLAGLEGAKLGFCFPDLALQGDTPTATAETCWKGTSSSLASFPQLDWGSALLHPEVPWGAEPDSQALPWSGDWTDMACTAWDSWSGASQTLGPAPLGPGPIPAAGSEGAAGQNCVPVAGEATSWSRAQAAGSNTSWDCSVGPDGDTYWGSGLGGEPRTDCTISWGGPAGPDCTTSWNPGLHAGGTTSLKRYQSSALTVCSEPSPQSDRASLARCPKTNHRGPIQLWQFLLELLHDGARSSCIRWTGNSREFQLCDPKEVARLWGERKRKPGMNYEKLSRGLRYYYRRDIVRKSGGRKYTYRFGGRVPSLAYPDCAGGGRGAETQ
The settings on record: protein: recombinant; tags: N-terminal GST; dsDNA, one strand shown. An outline of the steps: as §1

The target of another assay is T5, ELF3 (Homo sapiens, UniProt P78545 1-371).
T5 sequence: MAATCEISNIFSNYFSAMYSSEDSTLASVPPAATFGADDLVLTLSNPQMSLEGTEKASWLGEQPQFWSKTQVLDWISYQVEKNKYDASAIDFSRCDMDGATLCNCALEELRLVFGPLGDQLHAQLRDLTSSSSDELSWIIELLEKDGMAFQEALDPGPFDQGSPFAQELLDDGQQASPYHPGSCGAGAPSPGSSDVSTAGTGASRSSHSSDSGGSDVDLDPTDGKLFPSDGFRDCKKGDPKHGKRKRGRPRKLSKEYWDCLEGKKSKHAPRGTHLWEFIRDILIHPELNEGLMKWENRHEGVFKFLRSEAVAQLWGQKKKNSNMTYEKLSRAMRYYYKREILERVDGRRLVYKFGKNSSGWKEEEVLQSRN
The settings on record: protein: recombinant; tags: N-terminal GST; dsDNA, one strand shown. The procedure, abridged:
as §1

For the next assay, the target named is CRX (Homo sapiens, UniProt O43186 1-299). The settings on record: protein: recombinant; tags: N-terminal GST; dsDNA, one strand shown. The procedure, abridged: as §1
For a further assay, the target named is ETV1 (Homo sapiens, UniProt P50549 1-477). The settings on record: protein: recombinant; tags: N-terminal GST; dsDNA, one strand shown. The procedure, abridged: as §1
A further assay concerns the target T6, ERF (Homo sapiens, UniProt P50548 1-548).
T6 sequence: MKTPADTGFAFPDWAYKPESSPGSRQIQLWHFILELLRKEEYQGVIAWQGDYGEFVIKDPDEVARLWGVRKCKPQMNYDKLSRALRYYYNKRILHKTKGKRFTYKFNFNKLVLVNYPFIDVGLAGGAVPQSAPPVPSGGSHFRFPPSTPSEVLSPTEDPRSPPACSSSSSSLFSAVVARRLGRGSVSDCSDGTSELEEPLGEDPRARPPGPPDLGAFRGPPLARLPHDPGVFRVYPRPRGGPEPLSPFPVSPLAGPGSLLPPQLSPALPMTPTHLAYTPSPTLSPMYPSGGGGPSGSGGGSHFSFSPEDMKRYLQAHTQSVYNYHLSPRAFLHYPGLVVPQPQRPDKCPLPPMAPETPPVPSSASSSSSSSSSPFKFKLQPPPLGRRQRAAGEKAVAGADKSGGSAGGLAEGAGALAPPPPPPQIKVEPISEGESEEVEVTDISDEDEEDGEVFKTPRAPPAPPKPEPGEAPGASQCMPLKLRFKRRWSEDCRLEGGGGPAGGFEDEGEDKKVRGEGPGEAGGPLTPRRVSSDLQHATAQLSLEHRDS
The note with it: protein: recombinant; tags: N-terminal GST; dsDNA, one strand shown. An outline of the steps: as §1

A further assay concerns the target T7, ETV3L (Homo sapiens, UniProt Q6ZN32 1-361).
T7 sequence: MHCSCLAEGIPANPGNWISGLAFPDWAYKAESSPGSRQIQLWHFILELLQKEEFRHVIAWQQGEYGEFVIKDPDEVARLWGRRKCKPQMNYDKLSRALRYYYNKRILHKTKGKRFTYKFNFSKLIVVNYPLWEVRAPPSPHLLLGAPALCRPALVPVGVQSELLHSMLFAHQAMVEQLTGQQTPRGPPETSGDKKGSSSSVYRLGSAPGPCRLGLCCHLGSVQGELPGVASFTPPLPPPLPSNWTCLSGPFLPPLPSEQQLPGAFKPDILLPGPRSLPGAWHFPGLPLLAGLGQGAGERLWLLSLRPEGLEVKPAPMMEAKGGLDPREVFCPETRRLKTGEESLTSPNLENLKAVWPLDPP
The settings on record: protein: recombinant; tags: N-terminal GST; dsDNA, one strand shown. The procedure, abridged: as §1

A further assay deals with T8, ETS2 (Homo sapiens, UniProt P15036 1-469).
T8 sequence: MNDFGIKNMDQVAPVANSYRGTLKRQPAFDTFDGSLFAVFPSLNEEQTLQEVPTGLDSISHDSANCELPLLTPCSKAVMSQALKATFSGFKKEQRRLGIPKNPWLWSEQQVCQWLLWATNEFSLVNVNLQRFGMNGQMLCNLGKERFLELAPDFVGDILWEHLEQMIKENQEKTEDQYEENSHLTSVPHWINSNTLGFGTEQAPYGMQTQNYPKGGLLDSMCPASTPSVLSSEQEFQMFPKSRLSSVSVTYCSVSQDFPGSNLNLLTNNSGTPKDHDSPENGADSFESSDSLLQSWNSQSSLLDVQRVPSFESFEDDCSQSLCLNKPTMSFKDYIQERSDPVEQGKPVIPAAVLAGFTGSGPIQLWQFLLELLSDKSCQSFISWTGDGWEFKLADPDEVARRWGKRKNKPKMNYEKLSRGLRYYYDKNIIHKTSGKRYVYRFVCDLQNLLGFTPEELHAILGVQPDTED
The settings on record: protein: recombinant; tags: N-terminal GST; dsDNA, one strand shown. The procedure, abridged:
as §1

A further assay deals with T9, SPDEF (Homo sapiens, UniProt O95238 1-335).
T9 sequence: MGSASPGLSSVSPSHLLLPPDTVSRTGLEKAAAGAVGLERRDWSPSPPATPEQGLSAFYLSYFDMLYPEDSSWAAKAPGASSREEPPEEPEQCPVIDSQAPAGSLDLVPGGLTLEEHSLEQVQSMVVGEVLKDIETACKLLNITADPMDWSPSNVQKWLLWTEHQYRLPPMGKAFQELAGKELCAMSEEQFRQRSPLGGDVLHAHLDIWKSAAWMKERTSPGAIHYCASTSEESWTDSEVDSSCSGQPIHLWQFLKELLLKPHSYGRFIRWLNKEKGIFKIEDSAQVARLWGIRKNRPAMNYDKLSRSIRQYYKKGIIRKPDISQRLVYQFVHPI
The settings on record: protein: recombinant; tags: N-terminal GST; dsDNA, one strand shown. An outline of the steps: as §1

For another assay, the target named is T10, ETV7 (Homo sapiens, UniProt Q9Y603 1-341).
T10 sequence: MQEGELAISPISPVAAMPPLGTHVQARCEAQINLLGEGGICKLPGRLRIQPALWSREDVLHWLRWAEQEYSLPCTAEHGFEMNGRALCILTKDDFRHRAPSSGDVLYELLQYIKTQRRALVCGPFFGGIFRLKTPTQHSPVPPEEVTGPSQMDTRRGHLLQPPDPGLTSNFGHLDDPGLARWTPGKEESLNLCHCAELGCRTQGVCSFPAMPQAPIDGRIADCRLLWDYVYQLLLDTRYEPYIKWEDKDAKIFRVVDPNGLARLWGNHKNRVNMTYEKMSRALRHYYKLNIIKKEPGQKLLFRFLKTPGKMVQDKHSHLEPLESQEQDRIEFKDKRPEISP
The settings on record: protein: recombinant; tags: N-terminal GST; dsDNA, one strand shown. An outline of the steps:
as §1

A further assay addresses T11, ELF5 (Homo sapiens, UniProt Q9UKW6-2 1-255).
T11 sequence: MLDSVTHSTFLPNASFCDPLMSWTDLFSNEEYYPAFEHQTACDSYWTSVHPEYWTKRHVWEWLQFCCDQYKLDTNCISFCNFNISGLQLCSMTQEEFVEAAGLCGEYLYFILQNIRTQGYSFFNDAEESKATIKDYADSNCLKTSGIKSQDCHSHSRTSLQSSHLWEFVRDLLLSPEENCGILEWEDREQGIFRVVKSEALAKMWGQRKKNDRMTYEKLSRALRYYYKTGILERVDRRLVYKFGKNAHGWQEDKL
The settings on record: protein: recombinant; tags: N-terminal GST; dsDNA, one strand shown. An outline of the steps: as §1

For another assay, the target named is T12, ETV3 (Homo sapiens, UniProt P41162-2 1-143).
T12 sequence: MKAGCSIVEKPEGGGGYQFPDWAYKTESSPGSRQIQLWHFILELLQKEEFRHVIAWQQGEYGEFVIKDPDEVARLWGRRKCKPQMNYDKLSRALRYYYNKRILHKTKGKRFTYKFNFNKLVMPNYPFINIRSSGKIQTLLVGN
The note with it: protein: recombinant; tags: N-terminal GST; dsDNA, one strand shown. An outline of the steps: as §1

A further assay concerns the target ETV6 (Homo sapiens, UniProt P41212 1-452). The settings on record: protein: recombinant; tags: N-terminal GST; dsDNA, one strand shown. An outline of the steps: as §1

Chain of ETV6 (P41212 whole entry): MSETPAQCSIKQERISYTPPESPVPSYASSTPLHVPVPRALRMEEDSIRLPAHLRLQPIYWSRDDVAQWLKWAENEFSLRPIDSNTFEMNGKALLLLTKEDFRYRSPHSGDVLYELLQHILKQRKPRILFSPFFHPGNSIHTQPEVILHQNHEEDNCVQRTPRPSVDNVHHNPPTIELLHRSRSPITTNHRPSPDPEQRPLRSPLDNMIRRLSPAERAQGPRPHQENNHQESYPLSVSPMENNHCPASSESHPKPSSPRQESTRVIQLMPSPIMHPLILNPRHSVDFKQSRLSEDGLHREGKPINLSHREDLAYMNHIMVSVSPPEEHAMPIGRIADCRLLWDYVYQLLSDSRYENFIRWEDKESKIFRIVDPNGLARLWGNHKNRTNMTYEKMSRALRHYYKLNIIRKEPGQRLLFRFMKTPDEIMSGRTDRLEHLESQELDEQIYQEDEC
Chain of CRX (O43186 whole entry): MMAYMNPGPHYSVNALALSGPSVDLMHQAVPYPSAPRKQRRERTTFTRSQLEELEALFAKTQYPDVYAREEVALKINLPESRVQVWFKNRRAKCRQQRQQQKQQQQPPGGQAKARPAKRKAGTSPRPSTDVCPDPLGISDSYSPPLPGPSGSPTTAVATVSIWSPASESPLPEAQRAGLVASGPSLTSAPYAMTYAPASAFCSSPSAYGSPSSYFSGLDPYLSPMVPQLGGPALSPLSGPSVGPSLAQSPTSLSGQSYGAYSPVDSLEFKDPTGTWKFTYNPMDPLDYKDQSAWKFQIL
Chain of HSF1 (Q00613 whole entry): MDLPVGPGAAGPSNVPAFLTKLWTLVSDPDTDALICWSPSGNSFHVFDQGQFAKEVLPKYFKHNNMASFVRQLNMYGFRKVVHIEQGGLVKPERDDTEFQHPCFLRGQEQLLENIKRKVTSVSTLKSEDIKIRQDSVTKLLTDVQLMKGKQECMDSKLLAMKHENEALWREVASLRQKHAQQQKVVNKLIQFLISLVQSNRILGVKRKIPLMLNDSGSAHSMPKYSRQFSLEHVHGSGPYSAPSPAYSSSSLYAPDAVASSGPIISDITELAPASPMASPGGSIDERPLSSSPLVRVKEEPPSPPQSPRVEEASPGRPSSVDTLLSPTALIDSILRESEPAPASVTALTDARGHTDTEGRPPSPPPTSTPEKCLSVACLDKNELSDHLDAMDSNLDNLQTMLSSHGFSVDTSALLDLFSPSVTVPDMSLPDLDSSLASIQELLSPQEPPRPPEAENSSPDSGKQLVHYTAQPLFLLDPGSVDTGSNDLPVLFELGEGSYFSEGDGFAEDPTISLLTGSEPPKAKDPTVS
Chain of ETV1 (P50549 whole entry): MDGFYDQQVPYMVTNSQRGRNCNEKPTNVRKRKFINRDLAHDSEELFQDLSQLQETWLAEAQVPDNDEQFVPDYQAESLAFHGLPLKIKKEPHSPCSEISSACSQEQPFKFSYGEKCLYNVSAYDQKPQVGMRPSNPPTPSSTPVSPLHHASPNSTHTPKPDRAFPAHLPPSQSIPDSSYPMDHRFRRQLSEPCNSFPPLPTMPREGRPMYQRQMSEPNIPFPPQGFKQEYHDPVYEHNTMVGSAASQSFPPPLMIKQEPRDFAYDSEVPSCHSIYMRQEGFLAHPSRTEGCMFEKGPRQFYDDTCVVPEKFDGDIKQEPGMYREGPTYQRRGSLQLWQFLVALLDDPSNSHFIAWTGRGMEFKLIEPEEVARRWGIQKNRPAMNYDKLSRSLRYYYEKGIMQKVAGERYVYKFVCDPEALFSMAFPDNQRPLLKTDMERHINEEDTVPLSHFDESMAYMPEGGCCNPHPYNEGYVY
Chain of ETV5 (P41161 whole entry): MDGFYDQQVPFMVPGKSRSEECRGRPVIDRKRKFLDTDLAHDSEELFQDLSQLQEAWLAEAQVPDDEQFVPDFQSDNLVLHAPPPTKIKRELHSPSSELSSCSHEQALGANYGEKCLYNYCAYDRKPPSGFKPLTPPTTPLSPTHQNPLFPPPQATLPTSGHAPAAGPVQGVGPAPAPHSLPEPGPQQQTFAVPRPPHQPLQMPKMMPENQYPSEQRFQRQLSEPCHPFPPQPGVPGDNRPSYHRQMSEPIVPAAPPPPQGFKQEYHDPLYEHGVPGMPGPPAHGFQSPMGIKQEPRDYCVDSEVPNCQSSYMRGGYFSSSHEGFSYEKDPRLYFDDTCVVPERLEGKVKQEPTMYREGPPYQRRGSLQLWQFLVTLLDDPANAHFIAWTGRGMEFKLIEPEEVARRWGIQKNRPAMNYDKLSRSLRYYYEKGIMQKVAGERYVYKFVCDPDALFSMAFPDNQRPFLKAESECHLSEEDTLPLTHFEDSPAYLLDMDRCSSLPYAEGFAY
Chain of ELF4 (Q99607 whole entry): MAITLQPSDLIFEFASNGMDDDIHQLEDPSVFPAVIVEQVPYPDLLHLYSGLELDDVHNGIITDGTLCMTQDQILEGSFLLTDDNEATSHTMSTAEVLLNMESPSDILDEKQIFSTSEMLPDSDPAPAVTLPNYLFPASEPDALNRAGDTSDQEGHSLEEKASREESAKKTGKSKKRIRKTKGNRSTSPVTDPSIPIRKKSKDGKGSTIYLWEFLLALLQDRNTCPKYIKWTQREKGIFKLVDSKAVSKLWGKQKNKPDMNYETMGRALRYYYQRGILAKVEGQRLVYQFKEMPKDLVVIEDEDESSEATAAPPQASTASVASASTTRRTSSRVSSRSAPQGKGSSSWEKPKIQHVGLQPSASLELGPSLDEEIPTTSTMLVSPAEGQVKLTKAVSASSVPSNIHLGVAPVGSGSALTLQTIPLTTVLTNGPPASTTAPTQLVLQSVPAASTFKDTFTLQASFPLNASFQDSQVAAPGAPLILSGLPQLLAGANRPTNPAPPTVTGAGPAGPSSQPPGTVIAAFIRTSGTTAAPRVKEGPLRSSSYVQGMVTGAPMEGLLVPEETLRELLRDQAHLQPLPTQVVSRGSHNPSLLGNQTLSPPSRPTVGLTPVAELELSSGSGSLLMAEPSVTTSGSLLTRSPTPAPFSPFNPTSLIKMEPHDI

As to CTCTAT, the binding signal with FEV is 1.11 fold enrichment (6-mer frequency, TF over GST control); with ETV5, 1.15 fold enrichment (6-mer frequency, TF over GST control); with HSF1, 1.11 fold enrichment (6-mer frequency, TF over GST control); with SPIC, 1.05 fold enrichment (6-mer frequency, TF over GST control); with ELF4, 1.18 fold enrichment (6-mer frequency, TF over GST control); in the assay with ELK4, 1.19 fold enrichment (6-mer frequency, TF over GST control). The binding signal with ETV2 was 1.21 fold enrichment (6-mer frequency, TF over GST control); with ELF3, 1.2 fold enrichment (6-mer frequency, TF over GST control); with CRX, 1.1 fold enrichment (6-mer frequency, TF over GST control); with ETV1, 1.13 fold enrichment (6-mer frequency, TF over GST control); with ERF it was 1.22 fold enrichment (6-mer frequency, TF over GST control); with ETV3L, 1.14 fold enrichment (6-mer frequency, TF over GST control). For the same sequence, the binding signal is 1.16 fold enrichment (6-mer frequency, TF over GST control) with ETS2; 1.16 fold enrichment (6-mer frequency, TF over GST control) with SPDEF; 1.18 fold enrichment (6-mer frequency, TF over GST control) with ETV7; 1.14 fold enrichment (6-mer frequency, TF over GST control) with ELF5; 1.08 fold enrichment (6-mer frequency, TF over GST control) with ETV3; 1.06 fold enrichment (6-mer frequency, TF over GST control) with ETV6.

The values above are taken from paper PMC7862700, “An all-to-all approach to the identification of sequence-specific readers for epigenetic DNA modifications on cytosine”.
